Data taken from the supplement of paper PMC10849652.
The full data set covers some 7,900 targets. This sample favours those with a hit. About 0.6% of all pairs of compound and target were hits. A number with no mark means an inactive call.

Columns and labels:
Assay in all cases: log2 fold change, soluble protein after heating vs DMSO (PISA); higher = thermal stabilisation; K562 cells, 10 uM, 30 min; active = over 0.2 and 3.5 SD of the protein, either way, in both replicates (recomputed)
[1] = compound: CC[C@@H]1C(=O)N(C)c2cnc(Nc3ccc(C(=O)NC4CCN(C)CC4)cc3OC)nc2N1C1CCCC1
In short: (§1)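 Soluble protein was quantified by TMTpro 16plex LC-MS/MS after channel sums were equalised. It was obtained as the supernatant after 21,000xg for 90 min from pooled aliquots of K562 cells (2×10^6 cells/mL, 10 μM compound, 30 min) heated for 3 min across 48°C-58°C and extracted in PBS with 0.5% NP-40 at 4°C. Thermal stability values are relative to control samples and come from duplicates. They are given as log2 fold changes.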

volasertib = compound: CC[C@@H]1C(=O)N(C)c2cnc(Nc3ccc(C(=O)N[C@H]4CC[C@H](N5CCN(CC6CC6)CC5)CC4)cc3OC)nc2N1C(C)C [volasertib]
In short: as §1

[2] = compound: CC[C@H](C)N1C=C(C2=C(C=C(C=C21)C3=CN=C(C=C3)N4CCNCC4)C(=O)NCC5=C(C=C(NC5=O)C)C)C
In short: as §1

epoxomicin = compound: CC[C@H](C)[C@@H](C(=O)N[C@@H]([C@@H](C)O)C(=O)N[C@@H](CC(C)C)C(=O)[C@]1(CO1)C)NC(=O)[C@H]([C@@H](C)CC)N(C)C(=O)C [epoxomicin]
In short: as §1

[3] = compound: CCn1c(C(=O)N(C2CC2)C2CC2)cc2c3c(ncn3C)c(Nc3cc(C)n(C)n3)nc21
In short: as §1

[4] = compound: CCn1cc(-c2ccnc3[nH]c(-c4cccc(CN(C)C)c4)cc23)c(-c2ccc(NC(=O)N(C)C)cc2)n1
In short: as §1

[5] = compound: CN(C)CC(=O)Nc1ccc2[nH]c(=O)c3ccccc3c2c1
In short: as §1

rosiglitazone = compound: CN(CCOC1=CC=C(C=C1)C[C@H]2C(=O)NC(=O)S2)C3=CC=CC=N3 (racemic) [rosiglitazone]
In short: as §1

[6] = compound: CN1C2=C(C3=C1C(=O)N(N=C3)CC4=CC(=CC=C4)N)SC(=C2)S(=O)C
In short: as §1

[7] = compound: CN1CCC(CNc2ccc3ncc(-c4cccc(OC(F)(F)F)c4)n3n2)CC1
In short: as §1

saracatinib = compound: CN1CCN(CCOc2cc(OC3CCOCC3)c3c(Nc4c(Cl)ccc5c4OCO5)ncnc3c2)CC1 [saracatinib]
In short: as §1

sotrastaurin = compound: CN1CCN(c2nc(C3=C(c4c[nH]c5ccccc45)C(=O)NC3=O)c3ccccc3n2)CC1 [sotrastaurin]
In short: as §1

alvocidib = compound: CN1CC[C@H](c2c(O)cc(O)c3c(=O)cc(-c4ccccc4Cl)oc23)[C@H](O)C1 [alvocidib]
In short: as §1

Tubastatin A = compound: CN1CCc2c(c3ccccc3n2Cc2ccc(C(=O)NO)cc2)C1 [Tubastatin A]
In short: as §1

[8] = compound: CNC(=O)C1=CC=CC=C1NC2=NC(=NC=C2Cl)NC3=C(C=C(C=C3)N4CCOCC4)OC
In short: as §1

defactinib = compound: CNC(=O)c1ccc(Nc2ncc(C(F)(F)F)c(NCc3nccnc3N(C)S(C)(=O)=O)n2)cc1 [defactinib]
In short: as §1

rucaparib = compound: CNCc1ccc(-c2[nH]c3cc(F)cc4c3c2CCNC4=O)cc1 [rucaparib]
In short: as §1

[9] = compound: CNc1nc(-c2ccc3c(N)n[nH]c3c2)cc(N2C[C@@H](C(=O)NC3CCCCC3)CC[C@H]2C)n1
In short: as §1

encorafenib = compound: COC(=O)N[C@@H](C)CNc1nccc(-c2cn(C(C)C)nc2-c2cc(Cl)cc(NS(C)(=O)=O)c2F)n1 [encorafenib]
In short: as §1

[10] = compound: COC(=O)[C@H](CCSC)NC(=O)C1=C(C=C(C=C1)NC[C@H](CS)N)C2=CC=CC=C2
In short: as §1

Sequence of UniProt P14324 (P14324 whole entry, looked up): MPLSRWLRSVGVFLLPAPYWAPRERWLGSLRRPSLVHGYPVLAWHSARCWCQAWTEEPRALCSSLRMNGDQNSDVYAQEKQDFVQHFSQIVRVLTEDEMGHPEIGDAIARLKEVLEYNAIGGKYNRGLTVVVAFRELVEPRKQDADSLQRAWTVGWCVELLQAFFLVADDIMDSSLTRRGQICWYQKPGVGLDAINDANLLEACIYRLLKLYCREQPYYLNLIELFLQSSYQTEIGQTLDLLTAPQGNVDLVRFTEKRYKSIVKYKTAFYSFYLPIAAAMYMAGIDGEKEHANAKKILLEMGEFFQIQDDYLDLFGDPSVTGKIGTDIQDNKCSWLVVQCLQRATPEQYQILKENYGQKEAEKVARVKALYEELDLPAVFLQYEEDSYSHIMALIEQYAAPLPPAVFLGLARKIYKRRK
Sequence of UniProt Q92664 (Q92664 whole entry, looked up): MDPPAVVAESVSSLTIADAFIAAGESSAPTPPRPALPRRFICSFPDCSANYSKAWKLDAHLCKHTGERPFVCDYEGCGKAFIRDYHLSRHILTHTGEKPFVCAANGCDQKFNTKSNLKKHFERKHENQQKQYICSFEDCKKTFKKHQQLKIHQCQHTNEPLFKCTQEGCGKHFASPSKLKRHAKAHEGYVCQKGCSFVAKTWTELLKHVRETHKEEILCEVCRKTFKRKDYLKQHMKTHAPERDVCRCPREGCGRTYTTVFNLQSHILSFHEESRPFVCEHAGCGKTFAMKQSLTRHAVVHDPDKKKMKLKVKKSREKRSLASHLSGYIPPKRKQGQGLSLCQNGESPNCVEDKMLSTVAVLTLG
Sequence of UniProt Q8N4A0 (Q8N4A0 whole entry, looked up): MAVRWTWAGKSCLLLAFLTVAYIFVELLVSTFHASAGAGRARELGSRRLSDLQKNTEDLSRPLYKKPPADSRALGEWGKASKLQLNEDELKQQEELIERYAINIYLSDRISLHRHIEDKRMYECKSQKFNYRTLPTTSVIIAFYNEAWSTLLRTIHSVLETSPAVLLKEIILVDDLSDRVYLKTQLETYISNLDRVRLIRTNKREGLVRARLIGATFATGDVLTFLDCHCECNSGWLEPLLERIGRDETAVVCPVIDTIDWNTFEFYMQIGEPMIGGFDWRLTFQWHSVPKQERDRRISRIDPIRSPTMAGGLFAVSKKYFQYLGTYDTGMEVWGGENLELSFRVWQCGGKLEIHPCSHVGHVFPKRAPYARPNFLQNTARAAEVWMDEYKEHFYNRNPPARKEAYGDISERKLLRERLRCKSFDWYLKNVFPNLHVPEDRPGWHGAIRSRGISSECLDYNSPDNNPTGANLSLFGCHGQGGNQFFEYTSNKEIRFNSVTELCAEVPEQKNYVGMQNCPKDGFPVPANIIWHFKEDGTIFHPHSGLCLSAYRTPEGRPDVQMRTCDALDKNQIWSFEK
Sequence of UniProt Q13547 (Q13547 whole entry, looked up): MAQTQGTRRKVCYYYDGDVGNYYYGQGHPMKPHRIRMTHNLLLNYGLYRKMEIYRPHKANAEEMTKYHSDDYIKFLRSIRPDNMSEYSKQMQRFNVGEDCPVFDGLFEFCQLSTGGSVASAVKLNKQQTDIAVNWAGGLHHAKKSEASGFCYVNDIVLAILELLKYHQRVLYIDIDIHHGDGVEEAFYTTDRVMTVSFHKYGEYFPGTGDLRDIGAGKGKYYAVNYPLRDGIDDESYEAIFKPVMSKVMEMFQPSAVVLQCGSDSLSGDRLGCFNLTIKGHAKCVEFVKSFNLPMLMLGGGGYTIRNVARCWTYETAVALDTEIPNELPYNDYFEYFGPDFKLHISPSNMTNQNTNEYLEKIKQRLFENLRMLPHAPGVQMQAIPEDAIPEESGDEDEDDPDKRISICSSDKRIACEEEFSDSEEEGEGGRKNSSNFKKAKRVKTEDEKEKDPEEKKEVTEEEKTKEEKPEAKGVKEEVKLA
Sequence of UniProt Q86UL3 (Q86UL3 whole entry, looked up): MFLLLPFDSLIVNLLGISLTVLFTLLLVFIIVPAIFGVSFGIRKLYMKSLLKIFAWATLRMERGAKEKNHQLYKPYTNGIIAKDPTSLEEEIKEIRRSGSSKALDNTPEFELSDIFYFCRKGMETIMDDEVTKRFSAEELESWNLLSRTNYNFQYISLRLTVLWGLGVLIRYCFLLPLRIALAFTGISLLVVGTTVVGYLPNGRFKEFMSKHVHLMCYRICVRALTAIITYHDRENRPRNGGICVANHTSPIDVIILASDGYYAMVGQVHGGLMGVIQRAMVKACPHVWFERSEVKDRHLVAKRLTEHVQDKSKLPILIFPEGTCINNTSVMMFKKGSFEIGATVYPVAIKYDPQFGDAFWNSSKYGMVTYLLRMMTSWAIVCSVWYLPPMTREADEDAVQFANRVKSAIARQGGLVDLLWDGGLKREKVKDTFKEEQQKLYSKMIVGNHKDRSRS
Sequence of UniProt Q9Y692 (Q9Y692 whole entry, looked up): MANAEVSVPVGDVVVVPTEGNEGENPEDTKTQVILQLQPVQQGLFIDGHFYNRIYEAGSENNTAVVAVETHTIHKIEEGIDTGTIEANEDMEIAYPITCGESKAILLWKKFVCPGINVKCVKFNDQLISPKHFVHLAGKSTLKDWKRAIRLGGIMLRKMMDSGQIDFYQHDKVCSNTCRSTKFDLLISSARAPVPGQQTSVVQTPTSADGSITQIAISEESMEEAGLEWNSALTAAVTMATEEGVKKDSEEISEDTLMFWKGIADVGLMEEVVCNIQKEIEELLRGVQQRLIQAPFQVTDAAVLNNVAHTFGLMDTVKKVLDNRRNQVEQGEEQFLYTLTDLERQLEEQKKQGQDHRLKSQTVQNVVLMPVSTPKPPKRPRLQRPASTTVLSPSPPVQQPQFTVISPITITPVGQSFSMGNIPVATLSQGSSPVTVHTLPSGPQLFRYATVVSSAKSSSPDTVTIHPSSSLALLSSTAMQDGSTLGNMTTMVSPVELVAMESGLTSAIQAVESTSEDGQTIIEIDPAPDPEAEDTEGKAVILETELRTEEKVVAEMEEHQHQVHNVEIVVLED
Sequence of UniProt O95363 (O95363 whole entry, looked up): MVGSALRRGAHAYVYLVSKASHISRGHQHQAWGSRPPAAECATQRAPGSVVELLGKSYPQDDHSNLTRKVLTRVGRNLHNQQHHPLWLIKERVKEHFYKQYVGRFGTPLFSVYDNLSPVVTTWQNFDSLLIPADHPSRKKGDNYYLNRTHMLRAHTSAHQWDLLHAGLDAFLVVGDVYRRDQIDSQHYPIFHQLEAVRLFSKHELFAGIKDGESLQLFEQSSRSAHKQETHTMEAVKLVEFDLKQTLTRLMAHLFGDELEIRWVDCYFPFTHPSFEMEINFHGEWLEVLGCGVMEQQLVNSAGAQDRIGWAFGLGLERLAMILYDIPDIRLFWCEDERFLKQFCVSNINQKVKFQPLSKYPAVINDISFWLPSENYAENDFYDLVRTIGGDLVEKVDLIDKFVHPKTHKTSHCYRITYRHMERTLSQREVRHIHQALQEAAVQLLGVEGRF
Sequence of UniProt P36969 (P36969 whole entry, looked up): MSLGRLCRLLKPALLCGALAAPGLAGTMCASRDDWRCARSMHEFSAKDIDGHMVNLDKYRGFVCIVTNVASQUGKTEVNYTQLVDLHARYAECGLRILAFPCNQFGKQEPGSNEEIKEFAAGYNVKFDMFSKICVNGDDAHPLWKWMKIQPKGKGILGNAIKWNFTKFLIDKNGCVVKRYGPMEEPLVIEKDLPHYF
Sequence of UniProt Q96LB3 (Q96LB3 whole entry, looked up): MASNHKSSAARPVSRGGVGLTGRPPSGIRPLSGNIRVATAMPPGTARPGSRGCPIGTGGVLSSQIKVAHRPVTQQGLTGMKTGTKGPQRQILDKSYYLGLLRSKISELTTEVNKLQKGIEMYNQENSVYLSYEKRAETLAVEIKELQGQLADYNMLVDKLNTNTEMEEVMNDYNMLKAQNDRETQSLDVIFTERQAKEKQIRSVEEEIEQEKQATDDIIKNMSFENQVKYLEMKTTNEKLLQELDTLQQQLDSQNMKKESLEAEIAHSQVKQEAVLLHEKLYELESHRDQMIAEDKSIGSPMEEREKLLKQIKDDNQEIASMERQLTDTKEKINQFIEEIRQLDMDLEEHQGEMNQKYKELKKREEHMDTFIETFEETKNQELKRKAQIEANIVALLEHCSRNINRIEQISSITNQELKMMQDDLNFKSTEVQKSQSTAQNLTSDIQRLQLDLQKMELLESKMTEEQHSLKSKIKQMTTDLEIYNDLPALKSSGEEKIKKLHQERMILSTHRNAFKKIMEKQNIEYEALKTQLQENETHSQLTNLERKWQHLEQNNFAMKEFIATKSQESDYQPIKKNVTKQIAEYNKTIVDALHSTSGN
Sequence of UniProt P15586 (P15586 whole entry, looked up): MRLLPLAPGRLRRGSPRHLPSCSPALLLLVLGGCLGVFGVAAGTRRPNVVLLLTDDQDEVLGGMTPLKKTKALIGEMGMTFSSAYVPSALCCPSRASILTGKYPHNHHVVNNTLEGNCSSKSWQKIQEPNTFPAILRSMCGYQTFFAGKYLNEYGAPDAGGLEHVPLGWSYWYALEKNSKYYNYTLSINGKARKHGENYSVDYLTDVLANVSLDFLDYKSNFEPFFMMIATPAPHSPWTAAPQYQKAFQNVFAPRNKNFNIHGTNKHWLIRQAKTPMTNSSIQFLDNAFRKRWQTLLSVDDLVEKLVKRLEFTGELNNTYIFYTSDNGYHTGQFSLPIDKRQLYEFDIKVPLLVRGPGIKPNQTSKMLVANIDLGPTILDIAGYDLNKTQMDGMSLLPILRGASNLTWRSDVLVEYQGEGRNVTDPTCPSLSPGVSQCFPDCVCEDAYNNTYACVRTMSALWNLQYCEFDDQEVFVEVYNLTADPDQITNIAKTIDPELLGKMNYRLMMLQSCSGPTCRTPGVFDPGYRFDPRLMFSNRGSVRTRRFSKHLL
Sequence of UniProt Q9Y680 (Q9Y680 whole entry, looked up): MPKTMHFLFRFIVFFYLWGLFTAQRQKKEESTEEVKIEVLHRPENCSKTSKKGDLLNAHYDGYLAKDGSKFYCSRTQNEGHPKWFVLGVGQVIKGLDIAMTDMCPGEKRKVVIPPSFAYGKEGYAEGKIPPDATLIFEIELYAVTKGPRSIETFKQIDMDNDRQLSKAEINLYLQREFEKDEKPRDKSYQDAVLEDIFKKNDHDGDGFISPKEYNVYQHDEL

Row | Target | log2 fold change [1] | log2 fold change (volasertib) | log2 fold change [2] | log2 fold change (epoxomicin) | log2 fold change [3] | log2 fold change [4] | log2 fold change [5] | log2 fold change (rosiglitazone) | log2 fold change [6] | log2 fold change [7] | log2 fold change (saracatinib) | log2 fold change (sotrastaurin) | log2 fold change (alvocidib) | log2 fold change (Tubastatin A) | log2 fold change [8] | log2 fold change (defactinib) | log2 fold change (rucaparib) | log2 fold change [9] | log2 fold change (encorafenib) | log2 fold change [10]
1 | FKBP7 (UniProt Q9Y680) | 0.035 | 0.021 | 0.015 | -0.04 | 0.003 | 0.026 | -0.042 | -0.054 | -0.001 | 0.191 | 0.073 | 0.056 | 0 | -0.026 | 0.008 | -0.032 | 0.01 | 0.031 | 0.044 | 0.036
2 | FARS2 (UniProt O95363) | 0.01 | -0.172 | 0.109 | -0.034 | 0.036 | -0.052 | -0.036 | 0.086 | -0.002 | -0.319 (active) | -0.026 | -0.003 | -0.158 | -0.045 | 0.075 | -0.023 | -0.026 | 0.074 | 0.026 | -0.054
3 | GPAT4 (UniProt Q86UL3) | -0.042 | -0.046 | -0.036 | 0.063 | -0.01 | -0.039 | 0.029 | 0.008 | -0.063 | 0.143 | 0.042 | 0.046 | -0.046 | -0.039 | 0.04 | -0.017 | 0.055 | -0.069 | -0.021 | 0.031
4 | HAX1 (UniProt O00165) | -0.087 | -0.393 (active) | -0.011 | -0.018 | -0.031 | 0.084 | 0.05 | 0.023 | 0.012 | -0.584 (active) | -0.067 | -0.106 | -0.015 | 0.015 | -0.14 | -0.008 | 0.082 | 0.051 | 0.045 | -0.013
5 | FDPS (UniProt P14324) | -0.059 | -0.191 | 0.075 | 0.028 | -0.054 | -0.277 | 0.111 | 0.235 | -0.034 | -0.608 (active) | -0.151 | -0.041 | -0.057 | 0.062 | -0.097 | -0.032 | -0.112 | 0.237 | 0.137 | -0.118
6 | GALNT4 (UniProt Q8N4A0) | -0.062 | -0.334 (active) | -0.032 | -0.041 | -0.032 | -0.031 | 0.007 | 0.051 | -0.007 | -0.367 (active) | -0.088 | -0.029 | -0.033 | 0.046 | -0.063 | 0.016 | -0.079 | -0.138 | 0.04 | -0.013
7 | GNS (UniProt P15586) | -0.272 (active) | -0.181 | -0.045 | -0.012 | 0.018 | -0.003 | -0.007 | -0.005 | -0.016 | -0.408 (active) | 0.014 | 0.041 | -0.022 | -0.012 | -0.007 | -0.011 | 0 | -0.034 | 0.009 | -0.009
8 | GTF3A (UniProt Q92664) | -0.128 | -0.028 | 0.074 | -0.101 | -0.024 | -0.263 | 0.049 | 0.071 | 0.016 | -0.447 (active) | 0.019 | -0.008 | -0.113 | -0.072 | -0.03 | -0.18 | 0.206 | -0.005 | -0.138 | 0
9 | IFT74 (UniProt Q96LB3) | 0.125 | 0.01 | -0.319 | -0.061 | -0.057 | 0 | -0.051 | 0.031 | 0.025 | -0.05 | -0.079 | -0.001 | 0.048 | 0.259 | -0.223 | 0.028 | 0.06 | 0.003 | -0.055 | 0.075
10 | GMEB1 (UniProt Q9Y692) | -0.071 | -0.281 (active) | 0.039 | 0.059 | -0.056 | -0.05 | -0.045 | 0.096 | -0.07 | -0.014 | -0.055 | -0.06 | -0.123 | -0.022 | 0.028 | -0.06 | -0.047 | -0.051 | 0.043 | -0.003
11 | HDAC1 (UniProt Q13547) | -0.025 | -0.216 | 0.037 | -0.006 | -0.015 | 0.019 | 0.011 | -0.027 | 0.001 | -0.043 | -0.004 | -0.026 | -0.137 | 1.52 (active) | -0.163 | -0.15 | 0.023 | 0.04 | -0.046 | -0.062
12 | HIST2H2BF isoform 2 (UniProt Q5QNW6) | -0.043 | 0.153 | -0.079 | -0.243 | 0.017 | 0.231 | -0.22 | -0.055 | 0.398 | 0.084 | -0.084 | 0.074 | 0.144 | 0.093 | -0.044 | 0.313 | 0.325 | 0.039 | 0.015 | 0.05
13 | GPX4 (UniProt P36969) | 0.019 | 0.016 | 0.012 | 0.021 | 0.001 | -0.025 | 0.009 | -0.012 | -0.061 | 0.067 | 0.043 | 0.004 | -0.035 | -0.371 (active) | -0.02 | -0.009 | 0.002 | -0.037 | -0.009 | -0.013
14 | GATD1 (UniProt Q8NB37) | -0.023 | -0.009 | -0.032 | 0.078 | 0.013 | -0.034 | -0.02 | 0.013 | 0.011 | -0.049 | 0.077 | 0.057 | -0.084 | 0.06 | -0.079 | 0.001 | -0.004 | -0.022 | 0 | 0.011
15 | FUCA2 (UniProt Q9BTY2) | -1.11 (active) | -1.04 (active) | 0.001 | -0.024 | 0.007 | 0.003 | -0.019 | -0.023 | -0.033 | -0.029 | -0.013 | -0.021 | -0.003 | -0.026 | 0.028 | -0.045 | -0.139 | 0.003 | 0.012 | 0.038
